# In all, about 25,000 compounds went through this assay and about 970 (3.9%) were called active. Inconclusive results (about 8%) are left out. No rule for the calls is given here. The entries come from a sample that favours actives as a whole.
# Assays:
# Test in all cases: Primary Screen for Target Class Profiling of Small Molecule Inhibitors of Methyltransferases
# [1] = molecular target: Catechol O-methyltransferase (Homo sapiens) (UniProt P21964); details: purified enzyme, MTase-Glo SAH luminescence; activity change, negative = inhibition: at 40 µM, stronger effect = lower value; outcome: 40 uM
# Chain of Catechol O-methyltransferase (Homo sapiens) (P21964 whole entry, looked up): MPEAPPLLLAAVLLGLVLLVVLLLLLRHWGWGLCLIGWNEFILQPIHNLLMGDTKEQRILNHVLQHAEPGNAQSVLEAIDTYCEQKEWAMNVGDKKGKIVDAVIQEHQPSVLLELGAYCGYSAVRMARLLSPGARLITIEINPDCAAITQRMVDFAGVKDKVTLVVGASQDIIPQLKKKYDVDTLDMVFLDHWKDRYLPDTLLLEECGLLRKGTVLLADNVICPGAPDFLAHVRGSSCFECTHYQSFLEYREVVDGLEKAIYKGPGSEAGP
# Summary of the method: (§1)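 Each enzyme was assayed with SAM and its substrate. SAH formation detected by MTase-Glo luminescence; single-point 40 uM screen[…].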
# [2] = molecular target: Glycine N-methyltransferase (Homo sapiens) (UniProt Q14749); details: purified enzyme, MTase-Glo SAH luminescence; measured here: GNMT inhibition; at 40 µM; stronger effect = lower value
# Chain of Glycine N-methyltransferase (Homo sapiens) (Q14749 whole entry, looked up): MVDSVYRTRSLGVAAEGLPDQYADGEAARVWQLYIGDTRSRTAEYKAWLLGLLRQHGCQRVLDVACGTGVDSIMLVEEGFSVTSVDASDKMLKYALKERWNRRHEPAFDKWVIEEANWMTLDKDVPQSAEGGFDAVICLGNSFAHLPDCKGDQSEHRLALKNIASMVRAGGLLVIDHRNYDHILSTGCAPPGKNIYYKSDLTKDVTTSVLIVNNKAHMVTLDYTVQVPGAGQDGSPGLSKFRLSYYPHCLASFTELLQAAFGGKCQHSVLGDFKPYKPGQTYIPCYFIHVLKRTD
# Summary of the method: as §1
# [3] = molecular target: Guanidinoacetate N-methyltransferase (Homo sapiens) (UniProt Q14353); details: purified enzyme, MTase-Glo SAH luminescence; measured here: GAMT inhibition; at 40 µM; stronger effect = lower value
# Summary of the method: as §1
# [4] = molecular target: Histamine N-methyltransferase (Homo sapiens) (UniProt P50135); details: purified enzyme, MTase-Glo SAH luminescence; measured here: HNMT inhibition; at 40 µM; stronger effect = lower value
# Chain of Histamine N-methyltransferase (Homo sapiens) (P50135 whole entry, looked up): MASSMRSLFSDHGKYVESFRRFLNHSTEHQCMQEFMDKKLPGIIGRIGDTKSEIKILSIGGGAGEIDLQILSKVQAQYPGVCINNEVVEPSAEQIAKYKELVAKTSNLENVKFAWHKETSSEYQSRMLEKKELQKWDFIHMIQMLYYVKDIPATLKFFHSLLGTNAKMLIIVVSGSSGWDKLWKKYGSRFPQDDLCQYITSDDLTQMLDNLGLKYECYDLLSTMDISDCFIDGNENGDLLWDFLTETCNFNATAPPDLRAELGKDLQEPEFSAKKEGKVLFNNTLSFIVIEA
# Summary of the method: as §1
# [5] = molecular target: Nicotinamide N-methyltransferase (Homo sapiens) (UniProt P40261); details: purified enzyme, MTase-Glo SAH luminescence; measured here: NNMT inhibition; at 40 µM; stronger effect = lower value
# Chain of Nicotinamide N-methyltransferase (Homo sapiens) (P40261 whole entry, looked up): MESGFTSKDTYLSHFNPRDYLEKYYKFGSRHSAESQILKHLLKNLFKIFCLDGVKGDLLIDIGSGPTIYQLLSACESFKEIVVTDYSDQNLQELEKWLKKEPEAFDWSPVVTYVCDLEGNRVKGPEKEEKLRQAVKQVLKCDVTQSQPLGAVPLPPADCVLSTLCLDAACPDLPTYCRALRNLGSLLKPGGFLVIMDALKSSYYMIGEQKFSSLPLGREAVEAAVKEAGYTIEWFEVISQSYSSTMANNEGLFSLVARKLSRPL
# Summary of the method: as §1
# [6] = molecular target: Phenylethanolamine N-methyltransferase (Homo sapiens) (UniProt P11086); details: purified enzyme, MTase-Glo SAH luminescence; measured here: PNMT inhibition; at 40 µM; stronger effect = lower value
# Chain of Phenylethanolamine N-methyltransferase (Homo sapiens) (P11086 whole entry, looked up): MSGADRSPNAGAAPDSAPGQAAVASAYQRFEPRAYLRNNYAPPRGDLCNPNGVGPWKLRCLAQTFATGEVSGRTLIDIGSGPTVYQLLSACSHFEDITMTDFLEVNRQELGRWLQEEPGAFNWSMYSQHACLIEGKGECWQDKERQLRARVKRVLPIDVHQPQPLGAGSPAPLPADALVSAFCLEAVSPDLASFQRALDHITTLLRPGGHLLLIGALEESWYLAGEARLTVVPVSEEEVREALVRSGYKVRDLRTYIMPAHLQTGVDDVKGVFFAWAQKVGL
# Summary of the method: as §1
# % is scaled to controls: 0 for no effect and ±100 for the full control effect.
Structure (SMILES),"activity change, negative = inhibition [1]","activity change, negative = inhibition [2]","activity change, negative = inhibition [3]","activity change, negative = inhibition [4]","activity change, negative = inhibition [5]","activity change, negative = inhibition [6]"
COCCn1c(=O)c(C(=O)N2CCN(C(C)=O)CC2)nc2cccnc21,-9.78% (inactive),-6.01%,-10.4%,-3.36%,-14%,-5.78%
Cc1nc2c(c(NC3CC3)n1)CCN(C(=O)CCc1cccnc1)CC2,-0.626% (inactive),-3.41%,-8.98%,-2.51%,-8.36%,-4.07%
COc1ccc(OC)c(CCNC(=O)CCn2ccc3cc(S(=O)(=O)N4CCCC4)ccc32)c1,1.88% (inactive),1.91%,4.56%,3.65%,-0.408%,0.497%
C=Cc1ccc(Cn2nc3n(CC(C)C)c(=O)c4ccc(C(=O)NC(C)CC)cc4n3c2=O)cc1 (stereo unspecified),2.79% (inactive),4.48%,0%,10.7%,-0.533%,5.38%
CCCc1sc(NC(=O)C[C@H]2NC(=O)c3ccccc3NC2=O)nc1C(=O)OC,-0.596% (active),-52%,0.55%,-1.11%,-24.7%,-7.16%
C[C@@H]1C[C@H]2O[C@@]3(O[C@@H]2C(C)(C)O)C(O)[C@@]2(C)C4CCC5C(C)(C)[C@@H](O[C@H]6OC[C@H](O)[C@@H](O)[C@@H]6O)CC[C@@]56C[C@@]46CC[C@]2(C)C13 (stereo partly specified),-3.8% (inactive),0%,-1.51%,-4.39%,-13.7%,-0.709%
CCc1ccc(NS(=O)(=O)c2cc3c(cc2C)n(C)c(=O)n3C)cc1,6.7% (inactive),2.79%,0%,1.74%,-13.9%,-1.81%
CCOc1ccccc1CN1C(=O)c2ccc(-c3ccco3)n2CC1(C)C(=O)NC1CCCCC1 (stereo unspecified),5.26% (inactive),-1.1%,0%,5.47%,3.87%,0.061%
Cc1cc(Cl)ccc1OCC(=O)N1CC(CO)C2(CCNCC2)C1 (stereo unspecified),2.63% (inactive),-0.912%,-2.42%,-7.34%,1.44%,4.28%
COc1ccc(CCN2C(=O)c3ccc(-c4ccco4)n3CC2(C)C(=O)NCc2ccc(Cl)cc2)cc1OC (stereo unspecified),0.852% (inactive),-6.96%,1.72%,2.32%,-28.2%,-1.05%
CC1CC(O)/C=C/C(O)/C=C\C(=O)O1 (stereo unspecified),-1.4% (inactive),0.769%,10.1%,9.33%,-2.16%,5.9%
O=C(C1CCCC1)N1CCCC(c2noc(COc3ccccc3)n2)C1 (stereo unspecified),-7.8% (inactive),-8.83%,-9.57%,-5.83%,-18.3%,-10.2%
CCOCCCN1C(=O)c2cc3ccccc3n2CC1(C)C(=O)NCCC(C)C (stereo unspecified),4% (inactive),6.59%,4.89%,8.93%,10.6%,0.52%
COc1ccc(NC(=O)c2ccc(-c3ccc(C(=N)N)cc3C)cc2)cc1N1CCN(C)CC1,-7.6% (active),-8.27%,-7.77%,-66.3%,-22.1%,-8.76%
CCOC(=O)c1ccc(N2C(=O)CSc3c(c4ccccc4n3C)C2C(=O)NCc2ccccc2)cc1 (stereo unspecified),8.93% (inactive),13.6%,0.807%,10.5%,10.6%,10.2%
CCCn1c(=O)c2ccc(C(=O)NC3CCCC3)cc2n2c(=O)n(Cc3ccc(F)cc3Cl)nc12,-1.77% (inactive),-1.81%,-0.898%,5.95%,-5.65%,-1.78%
COc1cc(NC(=O)Nc2cccc(CNC(=O)O[C@H]3CCOC3)c2)ccc1-c1cnco1,-2.73% (active),-16.2%,1.61%,-89.1%,-22.8%,-6.4%
COc1ccccc1CN[C@H]1[C@H](O)[C@@H](N2CCN(c3ccccc3OC)CC2)[C@@H]2OC[C@H]1O2,1.34% (inactive),-1.49%,-8.26%,2.36%,-0.669%,2.62%
CCn1c(=O)n(CC)c2cc(S(=O)(=O)Nc3ccc(Br)c(C)c3)c(Cl)cc21,-4.03% (inactive),-3.14%,3.91%,-0.387%,-1.18%,-4.27%
CCCS(=O)(=O)N1CCCC(Cn2c(C)nc3cccnc32)C1 (stereo unspecified),-1.28% (active),-90.9%,-3.03%,-2.37%,-5.85%,-1.53%
COc1ccccc1CCN1C(=O)c2ccc(-c3ccco3)n2CC1(C)C(=O)NC1CCCCCC1 (stereo unspecified),-0.859% (inactive),-4.07%,0%,-1.27%,-3.86%,-2.83%
CC(=O)c1cnc2ccc(-c3cc(Cl)c(O)c(Cl)c3)nc2c1NC1CCC(CN(C)C)CC1 (stereo unspecified),2.27% (active),-9.49%,1.31%,-75.4%,-14.2%,0.349%
CC(C)CCN1CC2(CCCN(C(=O)c3ccn(C)c(=O)c3)C2)CCC1=O (stereo unspecified),-31.2% (active),-57.8%,-45.1%,-13.3%,-17.7%,-27%
N#CSc1cc(SC#N)c(N)nc1N,-62.1% (active),-92.7%,-77.3%,-92.3%,-58.6%,-40.8%
CCCN1C(=O)c2c(C(=O)NCCc3ccco3)ncn2CC1(C)C(=O)NCc1ccc(C)cc1 (stereo unspecified),7.22% (inactive),0.693%,0.268%,5.09%,4.66%,9%
COCC(=O)Nc1ncncc1-c1noc([C@@H]2CCCN2Cc2cc(OC)c(OC)c(OC)c2)n1,-16.9% (inactive),-9.35%,-8.08%,-8.93%,-16.4%,-12.8%

Structure (SMILES),"activity change, negative = inhibition [1]","activity change, negative = inhibition [2]","activity change, negative = inhibition [3]","activity change, negative = inhibition [4]","activity change, negative = inhibition [5]","activity change, negative = inhibition [6]"
COc1ccccc1-c1[nH]nc2ncc(C(=O)N3CCN(Cc4ccccc4)CC3)nc12,-63.8% (active),-70.9%,-63.7%,-73.4%,-59.4%,-76.7%
NC(=O)c1cnc(NCCc2ccc(O)c(Cl)c2)nc1NCc1ccccc1,-21.7% (active),-31.8%,-12.1%,-36%,-88.5%,-23.4%
CC1CCCC(NC(=O)C2(C)Cn3c(cc4sccc43)C(=O)N2c2ccc(Cl)cc2)C1C (stereo unspecified),-1.19% (inactive),-1.5%,2.58%,-0.753%,2.89%,-5.61%
COc1ccc(-c2ncc3c(n2)OCCN(Cc2ccccc2)C3=O)cn1,-3.7% (inactive),-12%,-5.92%,-5.55%,-19.1%,-28.2%
O=C(CCc1nnc2ccc(NCCCN3CCCC3=O)nn12)NCc1ccccc1Cl,10.2% (inactive),1.96%,2.26%,10.9%,1.3%,9.12%
COc1ccc(CNc2nc3c(S(=O)(=O)c4ccc(C)cc4)nnn3c3ccccc23)cc1,-0.038% (inactive),-2.81%,0.613%,3.99%,0%,-4.71%
Cc1ccc(N2C(=O)c3cc4sccc4n3CC2(C)C(=O)NC2CCCCC2C)cc1 (stereo unspecified),-3.6% (inactive),-2.03%,1.51%,-1.92%,-1.16%,-6.83%
COc1cc2c(cc1O)NC(=O)CC2c1cn[nH]c1-c1cc(C)ccc1C (stereo unspecified),-43% (active),-48.4%,-38.7%,-60.8%,-38.3%,-13.5%
CCC(=O)N1Cc2ccccc2OC2(CCN(C(C)C)CC2)C1,-1.54% (inactive),-3.35%,-0.819%,0.171%,-3.98%,-4.26%
CC(C)n1c(=O)c2ccc(C(=O)NC3CCCCC3)cc2n2c(=O)n(CC(=O)NC3CCCCC3)nc12,-2.65% (inactive),-0.578%,-0.047%,2.13%,-1.76%,-1.89%
CC1(C)[C@H](Cc2cc(-c3ccccc3)on2)C[C@@H]1NCC1CC1,-5.01% (active),-5.31%,-6%,-40.7%,-19.5%,-50.1%
CN1C(=O)C2(CCN(Cc3cccn3C)C2)c2ccccc21 (stereo unspecified),-4.01% (inactive),-11.7%,-5.16%,-17.5%,-15.9%,-0.794%
C=C(C)Cn1c(=O)[nH]c2ccccc21,7.05% (inactive),-1.89%,0%,7.74%,13.6%,4.12%
Cc1ccc(NC(=O)Cn2nc3n(C(C)C)c(=O)c4ccc(C(=O)NC(C)C)cc4n3c2=O)c(Cl)c1,7.09% (inactive),7.08%,2.19%,7.8%,1.15%,7.43%
CC1(C(=O)NC2CCCC2)Cn2c(cc3ccccc32)C(=O)N1c1ccc(F)cc1 (stereo unspecified),1% (inactive),0.736%,0%,3.74%,5.9%,0.017%
C[C@]12CCC[C@](C)(C(=O)O)C1[C@@H](O)[C@@H](O)C13CC(CCC12)C(CO)(O[C@@H]1O[C@H](CO)[C@@H](O)[C@H](O)[C@H]1O)C3 (stereo partly specified),-23% (inactive),0%,1.76%,7.4%,-7.28%,3.45%
O=C(NCc1ccc(Cl)cc1)c1cc(-c2ccc[nH]2)n[nH]1,-7.05% (inactive),-26.5%,-7.92%,-7.72%,-8.3%,2.91%
Cc1ccc(OCCC2CCN(C(=O)Cn3cnc4c3c(=O)n(C)c(=O)n4C)C2)cc1 (stereo unspecified),-5.48% (inactive),-7.34%,-5.09%,-2.32%,-21%,-7.16%
CN1CCCN(S(=O)(=O)c2cccs2)c2ccccc21,-6.9% (inactive),-11.1%,-3.04%,-16.1%,-12.8%,-18.8%
COCCOc1cc(=O)n2c(c1C(=O)NCc1ccccc1)CCOCC2,-1.21% (inactive),1.04%,-0.934%,1.39%,-1.22%,1.39%
O=C(O)CC1CCC(c2ccc(-c3ccc(Nc4ccc(C(F)(F)F)nc4)cn3)cc2)CC1 (stereo unspecified),17.9% (active),-52.1%,-12.8%,1.31%,-35.3%,-4.28%
Cc1nn(-c2ccccc2)c2c1C(C)N(C1CCN(C(=O)NC3CCCC3)C1)C2=O (stereo unspecified),-10.5% (inactive),-9.42%,-11.7%,-6.3%,-12.4%,-12%
O=C(c1ccc(C(F)(F)F)cc1)N1CCC2(COc3ccncc3[S+](=O)([O-])N2)C1 (stereo unspecified),-0.613% (inactive),-4.6%,-3.02%,-0.962%,-5.7%,-0.429%
COc1cccc(S(=O)(=O)N2CCC([C@H]3[C@@H](OC)C(=O)N3C(C)C)CC2)c1,-16.7% (inactive),-11%,-0.234%,-8.83%,-11.7%,-7.58%
O=C1NC(=NC2CCCC2)C2(CCCN([S+](=O)([O-])c3ccccc3)C2)N1c1cccnc1 (stereo unspecified),-0.276% (inactive),-3.99%,-4.94%,-1.01%,-11%,-21.7%

# Source: PubChem BioAssay AID1745853 (National Center for Advancing Translational Sciences (NCATS), 2022)
